Records with an inconclusive call do not appear. Entries that show only a call come without a potency. Active and inactive are the calls of the source. The call rests on the fitted dose curve; in most records, active means well fitted inhibition curve with a large enough effect; inconclusive means small, poorly fitted or top-dose-only effect; inactive means flat fitted curve, though single readings scatter. Numbered stars: 1 amine (or outer) side, 2 acyl side, 3 side chain; on linkers, the order of the positions; unused ones are H or OH. Bridge positions count the residues as written; N and C are the ends. Square brackets hold non-standard residues; d marks the D form. Peptide text beside a SMILES is read from it. * marks the point of attachment. ξ: configuration not given here. ΔAla(Z-3-ureido) = NC(=O)N/C=C(\N)C(=O)O; ξDab(CH2SO3H) = NC(CCNCS(=O)(=O)O)C(=O)O; X2 = NC1=NC(O)CC(C(N[*:1])C(=O)[*:2])N1; Heptanoyl(6-Me) = CC(C)CCCCC(=O)*; ξβ3hOrn = NCCCC(N)CC(=O)*; Orn = NCCC[CH](N)C(=O)O; Dab = NCC[CH](N)C(=O)O; Dap = NC[CH](N)C(=O)O
Legend:
Assay in all cases: qHTS profiling for inhibitors of Plasmodium falciparum proliferation (AID 504749); further: nearly all actives have a fitted effect of over 60% in size
Settings in all cases: P. falciparum in erythrocytes, SYBR Green DNA, 72 h; series mostly up to 28.7 µM
AA1029 = tested on: AA1029
Method in brief: (§1)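 SYBR Green fluorescence (ex 485 nm, em 535 nm) reports parasite DNA after 72 h compound exposure of infected red cells at 0.3% parasitemia, 2.5% hematocrit; signal normalized to 0.29 uM artemisinin and vehicle wells.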

CP191 = tested on: CP191
Method in brief: as §1

CP192 = tested on: CP192
Method in brief: as §1

CP194 = tested on: CP194
Method in brief: as §1

CP203 = tested on: CP203
Method in brief: as §1

CP217 = tested on: CP217
Method in brief: as §1

CP237 = tested on: CP237
Method in brief: as §1

CP266 = tested on: CP266
Method in brief: as §1

CP268 = tested on: CP268
Method in brief: as §1

CP269 = tested on: CP269
Method in brief: as §1

CP291 = tested on: CP291
Method in brief: as §1

CP315 = tested on: CP315
Method in brief: as §1

CP329 = tested on: CP329
Method in brief: as §1

CP335 = tested on: CP335
Method in brief: as §1

DIV30 = tested on: DIV30
Method in brief: as §1

HB3 = tested on: HB3
Method in brief: as §1

JCK = tested on: JCK
Method in brief: as §1

P94_40 = tested on: P94_40
Method in brief: as §1

PC26 = tested on: PC26
Method in brief: as §1

TAB109 = tested on: TAB109
Method in brief: as §1
Potency means the concentration at half of the fitted maximal effect.

| SMILES | Potency (AA1029) | Potency (CP191) | Potency (CP192) | Potency (CP194) | Potency (CP203) | Potency (CP217) | Potency (CP237) | Potency (CP266) | Potency (CP268) | Potency (CP269) | Potency (CP291) | Potency (CP315) | Potency (CP329) | Potency (CP335) | Potency (DIV30) | Potency (HB3) | Potency (JCK) | Potency (P94_40) | Potency (PC26) | Potency (TAB109) |
| --- | --- | --- | --- | --- | --- | --- | --- | --- | --- | --- | --- | --- | --- | --- | --- | --- | --- | --- | --- | --- |
| CC(C)C[C@H](NC(=O)[C@@H](Cc1c[nH]c2ccccc12)NC(=O)[C@@H](Cc1ccc(O)cc1)NC(=O)[C@@H](CO)NC(=O)[C@@H](Cc1c[nH]c2ccccc12)NC(=O)C(Cc1cnc[nH]1)NC(=O)C1CCC(=O)N1)C(=O)N[C@@H](CCCN=C(N)N)C(=O)N1CCC[C@@H]1C(=O)NCC(N)=O (stereo partly drawn) | inactive | inactive | inactive | inactive | inactive | inactive | inactive | inactive | inactive | inactive | inactive | inactive | inactive | inactive | inactive | inactive | inactive | inactive | inactive | inactive |
| Cn1cc(O)nc1NC(=O)Nc1cccc(Cl)c1 | inactive |  | inactive | inactive | inactive | inactive | inactive | inactive | inactive | inactive | inactive | inactive |  | inactive | inactive | inactive | inactive | inactive | inactive | inactive |
| CC(C)CC(NC(=O)C(COC(C)(C)C)NC(=O)C(Cc1ccc(O)cc1)NC(=O)C(CO)NC(=O)C(Cc1c[nH]c2ccccc12)NC(=O)C(Cc1cnc[nH]1)NC(=O)C1CCC(=O)N1)C(=O)NC(CCCN=C(N)N)C(=O)N1CCCC1C(=O)NNC(N)=O (stereo not drawn) | inactive | inactive | inactive | inactive | inactive | inactive | inactive | inactive | inactive | inactive | inactive | inactive | inactive | inactive | inactive | inactive | inactive | inactive | inactive | inactive |
| CCC(C)C1NC(=O)C(Cc2ccc(O)cc2)NC(=O)C(N)CSSCC(C(=O)N2CCCC2C(=O)NC(CC(C)C)C(=O)NCC(N)=O)NC(=O)C(CC(N)=O)NC(=O)C(CCC(N)=O)NC1=O (stereo not drawn) | inactive | inactive | inactive | inactive | inactive | inactive | inactive | inactive | inactive | inactive | inactive | inactive | inactive | inactive | inactive | inactive | inactive | inactive | inactive | inactive |
| CCC1NC(=O)C(NC(=O)c2ncccc2O)C(C)OC(=O)C(c2ccccc2)NC(=O)C2CC(=O)CCN2C(=O)C(Cc2ccccc2)N(C)C(=O)C2CCCN2C1=O (stereo not drawn) | inactive | inactive | inactive | inactive | inactive | inactive | inactive | inactive | inactive | inactive | inactive | inactive | inactive | inactive | inactive |  | inactive |  | inactive | inactive |
| O=C(OCC1OC(OC(=O)c2cc(O)c(O)c(OC(=O)c3cc(O)c(O)c(O)c3)c2)[C@@H](OC(=O)c2cc(O)c(O)c(OC(=O)c3cc(O)c(O)c(O)c3)c2)C(OC(=O)c2cc(O)c(O)c(OC(=O)c3cc(O)c(O)c(O)c3)c2)C1OC(=O)c1cc(O)c(O)c(OC(=O)c2cc(O)c(O)c(O)c2)c1)c1cc(O)c(O)c(OC(=O)c2cc(O)c(O)c(O)c2)c1 (stereo partly drawn) | 2510 nM (active) | 2820 nM (active) | 7570 nM (active) | 3790 nM (active) | 4260 nM (active) | 3550 nM (active) | 2510 nM (active) | 3790 nM (active) | 3380 nM (active) | 1900 nM (active) |  | 5360 nM (active) | 4260 nM (active) | 1690 nM (active) | 5360 nM (active) | 2000 nM (active) | 10000 nM (active) | 2820 nM (active) | 7570 nM (active) | 2820 nM (active) |
| CC(C)CC1NC(=O)C(CCCN)NC(=O)C(C(C)C)NC(=O)C2CCCN2C(=O)C(Cc2ccccc2)NC(=O)C(CC(C)C)NC(=O)C(CCCN)NC(=O)C(C(C)C)NC(=O)C2CCCN2C(=O)C(Cc2ccccc2)NC1=O (stereo not drawn) (cyclo(FPV[Orn]LFPV[Orn]L); configuration not given here) | 0.9 nM (active) | 2.8 nM (active) | 1.7 nM (active) | 1.3 nM (active) | 1.3 nM (active) | 2.2 nM (active) | 0.9 nM (active) | 1.9 nM (active) | 13.5 nM (active) | 1.3 nM (active) | 0.4 nM (active) | 1.7 nM (active) | 1.9 nM (active) | 0.5 nM (active) | 0.4 nM (active) | 3.5 nM (active) | 56.2 nM (active) | 0.4 nM (active) | 1.1 nM (active) | 1.1 nM (active) |
| CCC(C)C1NC(=O)C(CCNCS(=O)(=O)O)NC(=O)C(NC(=O)C(CCNCS(=O)(=O)O)NC(=O)C(NC(=O)C(CCNCS(=O)(=O)O)NC(=O)CCCCC(C)C)C(C)O)CCNC(=O)C(C(C)O)NC(=O)C(CCNCS(=O)(=O)O)NC(=O)C(CCNCS(=O)(=O)O)NC(=O)C(C(C)CC)NC1=O (stereo not drawn) ({Heptanoyl(6-Me)}-[ξDab(CH2SO3H)]T[ξDab(CH2SO3H)][Dab][ξDab(CH2SO3H)]II[ξDab(CH2SO3H)][ξDab(CH2SO3H)]T; lactam 4-C; configuration not given here) | inactive | inactive | inactive | inactive | inactive | inactive | inactive | inactive | inactive | inactive | inactive | inactive | inactive | inactive | inactive | inactive | inactive | inactive | inactive | inactive |
| NCCCC(N)CC(=O)NC1CNC(=O)C(C2CC(O)N=C(N)N2)NC(=O)/C(=C/NC(N)=O)NC(=O)C(CO)NC(=O)C(CO)NC1=O (stereo not drawn) (ξβ3hOrn-[Dap]SS[ΔAla(Z-3-ureido)][X2]; lactam 1-C; configuration not given here) | inactive | inactive | inactive | inactive | inactive | inactive | inactive | inactive | inactive | inactive | inactive | inactive | inactive | inactive | inactive | inactive | inactive | inactive | inactive | inactive |
| COc1ccc(-c2nc3ccc(C4=C(C)CC(=O)NN4)cc3[nH]2)cc1 | inactive | inactive | inactive |  |  | inactive |  | inactive |  |  | inactive | inactive | inactive | inactive |  | inactive | inactive | inactive |  |  |
| CC1(C)C(/C=C/C=C/C=C/C=C2\N(CCCCS(=O)(=O)O)c3ccc4ccccc4c3C2(C)C)=[N+](CCCCS(=O)(=O)[O-])c2ccc3ccccc3c21 | inactive | inactive | inactive | inactive | inactive |  | inactive | inactive | inactive | inactive | inactive | inactive | inactive |  | inactive | inactive | inactive | inactive | inactive | inactive |
| CCC(Oc1ccccc1)C(=O)NC1C(=O)N2C1SC(C)(C)C2C(=O)O (stereo not drawn) | inactive | inactive |  | inactive | inactive | inactive | inactive | inactive | inactive | inactive | inactive | inactive | inactive | inactive | inactive | inactive | inactive | inactive | inactive | inactive |
| CC(C)C(NC(=O)C(CC(=O)O)NC(=O)C(CCCCN)NC(=O)C(N)CCCN=C(N)N)C(=O)NC(Cc1ccc(O)cc1)C(=O)O (stereo not drawn) (H-RKDVY-OH; configuration not given here) | inactive | inactive | inactive | inactive | inactive | inactive | inactive | inactive | inactive | inactive | inactive | inactive | inactive | inactive | inactive | inactive | inactive | inactive | inactive | inactive |
| O=C(O)c1ccccc1-c1c2cc(Br)c(=O)c(Br)c-2oc2c(Br)c(O)c(Br)cc12 | inactive | inactive | inactive | inactive | inactive | inactive | inactive |  | inactive | inactive | inactive | inactive | inactive | inactive | inactive | inactive | inactive | inactive | inactive | inactive |
| C=CC1=C(C(=O)O)N2C(=O)[C@@H](NC(=O)C(N=O)c3csc(N)n3)[C@H]2SC1 (stereo partly drawn) | inactive | inactive | inactive | inactive | inactive | inactive | inactive | inactive | inactive | inactive | inactive | inactive | inactive | inactive | inactive | inactive | inactive | inactive | inactive | inactive |
| CNCC(=O)NC(CCCN=C(N)N)C(=O)NC(C(=O)NC(Cc1ccc(O)cc1)C(=O)NC(C(=O)NC(Cc1cnc[nH]1)C(=O)N1CCCC1C(=O)NC(C)C(=O)O)C(C)C)C(C)C (stereo not drawn) | inactive | inactive | inactive | inactive | inactive | inactive | inactive | inactive | inactive | inactive | inactive | inactive | inactive | inactive | inactive | inactive | inactive | inactive | inactive | inactive |
